For 40 compounds, Potency and activity change, negative = viability loss results are on record in PubChem BioAssay (NCATS).

The structures appear in SMILES notation. Where “and” joins values, the source holds several entries; their conditions need not be identical. Equal entries are not always repeated. Results filed as inconclusive are left out. Where a call stands in place of a potency, no number is given. Unmarked numbers belong to inactive results. Calls of active or inactive are those of the source. The call rests on the fitted dose curve; in most records, active means well fitted cell-killing curve with a large enough effect; inconclusive means small, poorly fitted or top-dose-only effect; inactive means flat fitted curve, though single readings scatter.

This assay is described as follows: Cellular viability qHTS for adrenocortical cancer (ACC) cell line NCI-H295R (AID 1963990). Further: nearly all actives have a fitted effect of over 60% in size. Conditions: CellTiter-Glo ATP luminescence, 48 h; series mostly up to 46.1 µM. An excerpt: PI: Naris Nilubol, MD Surgical Oncology Program, National Cancer Institute (NCI) National Institute of Health (NIH), Bethesda, Maryland Adrenocortical cancer (ACC) is a rare malignancy with poor survival outcomes and few treatment options. Currently, mitotane is the only FDA-approved therapy for ACC. Although adjuvant radiation therapy is rarely utilized, it has the potential to improve survival in select cases. Through a quantitative high-throughput drug screen (qHTS), we identified auranofin (AF), a thioredoxin reductase (TXNRD) inhibitor, as a promising candidate drug. This study aims to evaluate whether AF can enhance the efficacy of radiation therapy in the treatment of ACC. Two human ACC cell lines, SW-13 and NCI-H295R, were screened using the National Center for Advancing Translational Sciences (NCATS) Pharmaceutical Collection (NPC) and the Mechanism Interrogation PlatE (MIPE) library (~4,991 compounds). CellTiter-Glo (Cat # G7570, Promega, Madison, WI) was utilized to measure cell viability. Described herein are the results of the corresponding viability assay.
PROTOCOL TABLE (as described by Inglese J, Shamu CE and Guy RK. 2007) SEQUENCE No. (e.g., 1, 2, 3, etc.); […] (e.g., Cells, Incubation, Reagent, etc.); VALUE; DESCRIPTION. 1; Cells; 5 uL; white, solid-bottom, 1536-well tissue-culture treated plates. 2; Time; overnight culture at 37C with 5% CO2. 3; Compounds and control; 23 nL; Kalypsis pin tool (Wako USA) equipped with a 1536-well pin head to transfer to the assay plates. 4; Time; 48 hours; 37C with 5% CO2. 5; Reagent; 4 uL; CellTiter-Glo luminescent substrate mix. 6; Time; 20 min at room temperature. 7; Detection; Luminescence; ViewLux plate reader NOTES (numbers refer to Sequence numbers above) 1. NCI-H295R cells were harvested from a T175 flask and resuspended in ITS-supplemented DMEM serum-free medium at a concentration of 300 000 cells/mL. Then 5 uL of resuspended cells were dispensed into each well of white, solid-bottom, 1536-well tissue-culture-treated plates using a multidrop combi dispenser. The plates were covered with stainless steel gasket lids. 2-3. The plates were cultured overnight at 37C with 5% CO2. Twenty-three nL of compounds (eight selected concentrations from the NPC / MIPE) or positive control (10 mM stock of bortezomib) in DMSO was transferred to each well of the assay plate using a pin tool (Kalypsys, San Diego, CA, USA). The final concentration of the compounds in the 5 uL assay volume ranged from 0.5 nM to 46 uM. 4-6. After 48 hours of incubation at 37C and 5% CO2, 4 uL of CellTilter-Glo luminescent substrate mix (Promega, Madison, WI, USA) was added to each well. Then the plates were incubated for 20 minutes at room temperature. 7. After incubation, luminescence was measured using a ViewLux plate reader (PerkinElmer, Waltham, MA, USA) with a clear filter was used to measure the number of metabolically competent cells. To determine compound activity in the qHTS assay, the titration-response data for each sample was plotted and modeled by a four-parameter logistic fit yielding IC50 and efficacy (maximal response) values. Raw plate reads for each titration point were normalized relative to positive control ([…], 100% inhibition) and DMSO-only wells (basal, 0%). REFERENCES: Inglese J, Shamu CE and Guy RK, Reporting data from high throughput screening of small molecule libraries, Nature Chemical Biology, 2007, 3(8): 438-441. doi.org/10.1038/nchembio0807-438.
For `Cc1ccc(NS(=O)(=O)c2cccc(C#N)c2)c2[nH]cc(C#N)c12`, the Potency is 0.112 µM (active).
Still for that read-out and setting: then `OC(CCN1CCCCC1)(c1ccccc1)c1ccccc1`, with “inactive”; and `Cn1cc(-c2ccc(-c3cncc(Cl)c3N3CCC4(CCNC4=O)CC3)cc2)cn1`, with “inactive”.
Consider `CC1(c2ccccc2)OC(C(=O)O)=CC1=O` (stereo not given), for which the Potency result was “inactive”.
The same measure, in the same setting: then `NS(=O)(=O)c1ccc(NC(=O)CCC(=O)O)cc1`, with “inactive”; and `Cc1ccc(S(=O)(=O)Nc2cc(-c3ccc(C#N)s3)ccc2C)cc1`, with 0.0316 µM (active); and `CCOCc1nc2c(N)nc3ccccc3c2n1CC(C)(C)O`, with “inactive”.
Still for that read-out and setting: the same measure for `CC(C)c1ccc2oc3nc(N)c(C(=O)O)cc3c(=O)c2c1`: “inactive”; for `CCCCOCCOc1nc(-c2ccc(C(=O)O)c(F)c2)sc1C`: “inactive”.
On to `Cn1cc(C[C@@H](N)C(=O)O)c2ccccc21`, for which the activity change, negative = viability loss is -13.9% [at 9.17 µM].
In the case of `Nc1ncnc2c1C(=O)N(c1ccc(C3CCC(CC(=O)O)CC3)cc1)CCO2` (stereo not given), the Potency entry was “inactive”.
Still for that read-out and setting: the same measure for `COc1ccc(CCN(C)CCCN2CCc3cc(OC)c(OC)cc3CC2=O)cc1OC`: “inactive”; for `O=C(c1ccc(Nc2nccc(-c3cc4ccccc4s3)n2)cc1)N1CCC(N2CCCC2)CC1`: 5.62 µM (active); for `O=C(Nc1cnn2ccc(N3CCC[C@@H]3c3cc(F)ccc3F)nc12)N1CC[C@H](O)C1`: “inactive”.
Same read-out and setting: the same measure for `CCC1=C(C)CN(C(=O)NCCc2ccc(S(=O)(=O)NC(=O)NC3CCC(C)CC3)cc2)C1=O` (stereo not given): “inactive”; for `CCC(C)CNCC(=O)N1CCc2sccc2C1c1cccc(C)n1` (stereo not given): “inactive”; for `CN1CCC(=C2c3ccccc3CC(=O)c3sccc32)CC1`: “inactive”.
Same read-out and setting: the same measure for `CCOC(=O)c1cnc2c(cnn2CC)c1NN=C(C)C`: “inactive”; for `NCC(=O)Nc1cncc(-c2nn3c(=O)cc(N4CCNCC4)nc3s2)c1`: “inactive”.
Consider `O=C1Nc2nc(-c3c(O)cccc3OCC3CC3)cc([C@@H]3CCCNC3)c2CO1`, for which the Potency was 17.8 µM (active).
`C[C@@H]1CCN(C(=O)[C@H](CCCN=C(N)N)NS(=O)(=O)c2cccc3c2NC[C@H](C)C3)[C@@H](C(=O)O)C1`: the Potency result was “inactive”.
Take `C=CCNC1=C2C[C@@H](C)C[C@H](OC)[C@H](O)[C@@H](C)/C=C(\C)[C@H](OC(N)=O)[C@@H](OC)/C=C\C=C(/C)C(=O)NC(=CC1=O)C2=O`: the Potency was 10 µM (active).
Same read-out and setting: the same measure for `O=C1NC(O)CCN1[C@@H]1O[C@H](CO)[C@H](O)[C@H]1O` (stereo not given in full): “inactive”; for `COC(=O)C1=C(C)NC(C)=C(C(=O)OCCN2CCN(C(c3ccccc3)c3ccccc3)CC2)C1c1cccc([N+](=O)[O-])c1` (stereo not given): 3.98 µM (active); for `O=C(NCCCNC(=O)c1ccc[nH]c1=O)c1cc(-c2ccccc2)on1`: 15.8 µM (active).
As to `CC(C)(C)NC(=O)c1cncn1C1CCN(c2ccc(-c3nnc(C(F)(F)F)o3)cn2)CC1`, the Potency is 2.82 µM (active).
Still for that read-out and setting: the same measure for `CC(=O)N[C@H]1CSSC[C@@H](C(N)=O)NC(=O)[C@H](C(C)C)NC(=O)[C@H](C)NC(=O)[C@H](Cc2cnc[nH]2)NC1=O`: “inactive”.
Same read-out and setting: then `CC(C)Oc1cc(Nc2nc(N[C@@H](C)c3ccc(F)cn3)ncc2Cl)[nH]n1`, with “inactive”.
Consider `NC(=O)c1ccccc1Nc1ccnc(Nc2cccc(O)c2)n1`, for which the Potency was 12.6 µM (active).
Same read-out and setting: then `Cc1nc(N)nc(N)c1-c1ccc(Cl)c(Cl)c1`, with 0.13 µM (active); and `CC1=C2C[C@H]3[C@@H](CC[C@@H]4C[C@H](NS(C)(=O)=O)CC[C@@]43C)[C@@H]2CC[C@@]2(C1)O[C@@H]1C[C@H](C)CN[C@H]1[C@H]2C`, with 17.8 µM (active).
On the same count and under the same terms, the same measure for `O=c1[nH]c(=O)c2ccccc2o1`: “inactive”; for `O=C(CCc1ccc(O)cc1)c1c(O)cc(O)cc1O`: “inactive”.
On the same count and under the same terms, the same measure for `O=[N+]([O-])c1ccc(O)c2ncccc12`: 411 nM (active) and 2.82 µM (active); for `COc1ncc(Nc2ncc(C(C)N3CCN(S(C)(=O)=O)CC3)cc2-c2nc(C)nc(N)n2)cc1F` (stereo not given): “inactive”.
Regarding `CCN(CC)CCOC(=O)c1ccc(N)cc1`, the Potency entry was “inactive”.
Still for that read-out and setting: then `Cc1ccc2c(c1)C(=O)[C@]1(O)CCN(c3ccccc3)C1=N2`, with “inactive”.
With `C[C@@H]1C(=O)O[C@H]2CC34[C@H]5C[C@@H](C(C)(C)C)C36[C@H](OC(=O)[C@@H]6O)O[C@@]4(C(=O)O5)[C@]21O` (stereo not given in full), the Potency result was “inactive”.
Same read-out and setting: then `Nc1ncnc2c1c(-c1cnc3[nH]ccc3c1)nn2C1CCCC1`, with 2.82 µM (active); and `O=c1[nH]cnc2[nH]ncc12`, with “inactive”.
